High-throughput results as filed in PubChem BioAssay.
PrPC TRFRET: reduces human prion protein on the cell surface. P04156. cell surface PrPC, TR-FRET read-out. inhibition, % at 13.8 µM. 370,000 tested, 0.43% active; in the data active = inhibition above about 24%
PriA SSB inh: blocks PriA binding to SSB C-terminal tail; AID 1272365; inhibition, % at 33 µM; 430,000 tested, 0.6% active; AlphaScreen SSBct-PriA binding, biotinylated peptide; in the data active = inhibition mostly above about 37%, no sharp cut-off; inactive = mostly below about 20%
PrP 5UTR inh: inhibition of PrP 5' UTR reporter expression. cell-based PrP 5' UTR mRNA reporter, plate reader. inhibition, % (concentration not given with the values). 340,000 tested, 0.35% active. AID 488862; in the data active = inhibition above about 52%
RecA intein inh: inhibitors of M. tuberculosis RecA intein splicing | P9WHJ3 | cell-free RecA intein splicing, fluorescence | inhibition, % (concentration not given with the values) | 290,000 tested, 0.75% active | AID 2221; in the data active = inhibition above about 30%; inconclusive = no clear call, values can overlap the other calls
BJeLR viability: BJeLR cell viability loss | BJeLR (HRASV12) viability, CellTiter-Glo ATP luminescence, 48 h | 300,000 tested, 0.17% active | inhibition, % (concentration not given with the values); in the data active = inhibition above about 50%; inconclusive = no clear call, values can overlap the other calls
PfHsp40 rescue: restores yeast growth despite PfHsp40 toxicity | growth rescue, % at 12.5 µM | 340,000 tested, 0.68% active | S. cerevisiae expressing PfHsp40, growth rescue, ATP luminescence; in the data active = growth rescue above about 28%, passing the limit was not always enough; inconclusive = no clear call, values can overlap the other calls;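 note: yeast W303a lacking pdr1 and pdr3 grown in galactose medium; growth measured after three days at 30 °C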
GFP chromo cs: counter-screen GFP chromophore formation inhibition; shares compounds with RecA intein inh; cell-free GFP chromophore formation, fluorescence; EC50, µM; 2,100 tested, 83% active; AID 434968; call rule not given here
Hits are given with their value; 0 = inactive; ? = inconclusive; - = no result given. Rows were chosen to be rich in hits. Some 1.9% of all compounds tested hit in one or more screens of this group.

SMILES	PrPC TRFRET	PriA SSB inh	PrP 5UTR inh	RecA intein inh	BJeLR viability	PfHsp40 rescue	GFP chromo cs
Cc1cc(F)ccc1S(=O)(=O)NCC1CCN(Cc2ccccc2)CC1	-	0	-	-	-	-	-
COc1ccccc1-c1ccc(N2CCN(S(=O)(=O)c3ccc(F)c(C)c3)CC2)nn1	-	0	-	-	-	-	-
CSc1nnc(NC(=O)C23CC4CC(CC(C4)C2)C3)s1	0	0	0	0	0	0	0
O=C(c1cc(F)c(F)cc1Cl)N1CCN(c2ccc([N+](=O)[O-])c3ncccc23)CC1	0	0	0	32	0	0	23
COc1ccc(CS(=O)(=O)/C(Cl)=C(/Cl)C(=O)Nc2ccc(OC)nc2)cc1	-	0	0	78	0	0	9.7
CC(Oc1ccc(F)cc1)C(=O)Oc1ccc(N(C)S(=O)(=O)c2ccccc2)cc1 (stereo unspecified)	0	0	0	39	0	0	0
Cc1ccccc1C(=O)NNC(=S)NC(=O)COc1ccccc1	0	0	0	40	0	0	31
Cc1nc2ccccn2c1C(=O)NN=Cc1cc(C)n(-c2ccc(Br)cc2)c1C	-	0	-	-	-	-	-
Cc1nc(-c2ccc(S(=O)(=O)NCc3cccnc3-c3ccsc3)cc2)co1	-	0	-	-	-	-	-
COc1ccccc1N1C(=O)Cc2ccccc2C1=O	0	0	0	31.1	0	0	11.3
O=C(CCl)Nc1cccc(Oc2ccccc2)c1	0	0	0	65	0	0	35
CC(=O)Nc1ccccc1NC(=O)C/C(C)=N/NC(=O)C(=O)N1CCCCC1	0	-	0	85	0	0	10
CC1CCCN(C(=O)COc2ccc(NC(=O)c3cccs3)cc2)C1 (stereo unspecified)	0	0	0	44	0	0	0
COc1ccc(-n2nc3c(c2NC(=O)CCl)CSC3)cc1	0	0	0	34	0	0	0
CCCCCN1N=C(C)CC1=O	0	0	0	78.7	0	0	13.1
Cc1c(Cl)cccc1S(=O)(=O)NCCc1nc(-c2ccco2)cn1C	-	0	-	-	-	-	-
ClCc1nnc(-c2cc3c(s2)CCCC3)o1	0	0	0	39	0	0	28
CC1=Nc2cccc3cccc(c23)N1C	0	0	0	78	0	0	0
CCOC(=O)C1=C(C)OC(N)=C(C#N)C1c1ccsc1 (stereo unspecified)	-	0	0	0	0	?	-
COc1cc(/C=C2\C(=O)N(c3ccc(NC(C)=O)cc3)N=C2c2ccccc2)ccc1O	0	0	0	83	-	0	0
Cc1cccc(S(=O)(=O)C(C#N)c2nc3ccccc3nc2N2CCCC2)c1 (stereo unspecified)	0	0	0	45	0	0	0
CC(Oc1cccc(F)c1)C(=O)NCCOc1ccc2nnc(-c3ccc(F)cc3)n2n1 (stereo unspecified)	-	0	-	-	-	-	-
O=C(CCl)N(Cc1ccccc1)c1ccccc1	0	0	0	73	0	0	24
O=C(CNC(=O)c1ccccc1Br)NN=Cc1cc(Br)ccc1O	-	0	-	-	-	-	-
Nc1ccc2cn[nH]c2c1	0	0	0	78	0	0	22
SMILES	PrPC TRFRET	PriA SSB inh	PrP 5UTR inh	RecA intein inh	BJeLR viability	PfHsp40 rescue	GFP chromo cs
COc1cc(C2C(C#N)=C(N)OC3=C2C(=O)CCC3)cc2c1OCO2 (stereo unspecified)	0	0	0	0	0	?	-
CCCc1[nH]nc2c1C(c1ccoc1)C(C#N)=C(N)O2 (stereo unspecified)	0	0	0	61	0	0	19
Cc1ccc(SCc2[nH]nc3c2C2(CCSCC2)C(C#N)=C(N)O3)cc1	0	0	0	60	0	0	16
O=C(NC1CCCC1)C(c1ccc(F)cc1)N(Cc1ccccc1Cl)C(=O)CCl (stereo unspecified)	0	0	0	49.6	0	0	0
CCC(=O)N1CCN(c2cc(N3CCCC3)c(F)cc2[N+](=O)[O-])CC1	0	0	0	0	0	0	-
COc1ccc(-c2csc(-n3nc(C)cc3N)n2)cc1	-	0	-	-	-	-	-
O=C(CCl)N1c2ccccc2CCc2ccccc21	0	-	0	80	0	0	22
CCCCOC(=O)CSCC(=O)N1N=C(c2cccs2)CC1c1ccc(F)cc1 (stereo unspecified)	0	0	0	0	0	0	-
COc1cc(/C=C2\C(=O)N(c3ccc(S(N)(=O)=O)cc3)N=C2C)ccc1OC(=O)c1ccco1	0	0	0	92.6	0	0	19.6
COc1ccc(CN(CCC(c2ccccc2)c2ccc(OC(C)C)cc2)C(=O)CCl)cc1OC (stereo unspecified)	0	0	0	82.9	68.0	0	0.399
Cc1ccc(C(=O)COC(=O)C2CCC2)cc1	-	0	0	0	0	0	-
Cc1cccc(N(Cc2ccccc2)C(=O)CCl)c1	0	0	0	58	0	0	9.9
Cc1ccc(SC(=O)c2c(C)noc2-c2cc(C)on2)cc1	0	0	0	61	0	0	26
COCc1[nH]nc2c1C(c1sccc1C)C(C#N)=C(N)O2 (stereo unspecified)	0	0	0	0	0	0	-
O=C(N/N=C/c1c(O)n(-c2ccc(Cl)cn2)c(=O)c2ccccc12)C1CC1	0	-	0	0	0	0	-
O=[N+]([O-])c1cc([N+](=O)[O-])c2cc3ccccc3nc2c1	0	0	0	93	0	0	4.9
CS(=O)(=O)N1CCC(Oc2ccccc2C(=O)N2CCCCC2CO)CC1 (stereo unspecified)	0	0	0	48	0	0	0
C=C(C)C1CCC(C)=C1CC(C)(C)C=Nn1cnnc1 (stereo unspecified)	-	0	-	-	-	-	-
CC(C)C[C@H]1C(=O)N2CCCC2[C@]2(O)O[C@](NC(=O)[C@@H]3C=C4c5cccc6[nH]cc(c56)CC4N(C)C3)(C(C)C)C(=O)N12 (stereo partly specified)	-	0	0	?	0	0	-
O=C(NC(c1ccccc1)c1ccccc1)N1CCc2ncncc2C1	-	0	-	-	-	-	-
N#C[C@H]1[C@H](c2ccccc2)[C@](C#N)(C(=O)c2ccccc2)[C@@H]2C=Cc3ccccc3N21	-	-	-	53	0	-	23
O=C(Nc1ccc(Cl)c(Cl)c1)Nc1ccccc1NS(=O)(=O)c1cccs1	0	0	0	31	0	0	0
COC(=O)c1nc(-c2ccc3c(n2)C(=O)C(N)=C(OC)C3=O)c(N)c(-c2ccc(OC)c(OC)c2O)c1C	0	0	0	94	64	0	0.84
COc1ccc(NC(=O)Cn2c(C)cc(C)c(-c3nc(-c4ccc(F)cc4)no3)c2=O)cc1OC	-	0	-	-	-	-	-
Cc1ccc(/C=C/S(=O)(=O)Nc2ccccc2-c2csc(C)n2)cc1	-	0	-	-	-	-	-
SMILES	PrPC TRFRET	PriA SSB inh	PrP 5UTR inh	RecA intein inh	BJeLR viability	PfHsp40 rescue	GFP chromo cs
CC(=O)c1cccc(-c2ccc3c(=O)[nH]c(Nc4ccccc4)cc3c2)c1	0	0	0	94	0	0	8.6
C=CCOC(=O)C1=C(C)OC(N)=C(C#N)C1c1ccoc1 (stereo unspecified)	0	0	0	-	0	0	-
COc1cc(/C=N/NC(=O)CC2(C)OCCCO2)ccc1OCc1ccccc1	0	-	0	39	0	0	3.1
O=C(c1ccc(Br)o1)N1CCN(c2ccc(Nc3ccncc3)nn2)CC1	-	0	-	-	-	-	-
COc1cc(Nc2ccc(S(=O)(=O)N3CCN(C)CC3)cc2[N+](=O)[O-])cc(OC)c1	0	0	0	0	0	0	-
Cc1nn(-c2ccccc2)c2c1C(c1ccco1)C(C#N)=C(N)O2 (stereo unspecified)	0	0	0	68.1	0	0	17.8
CN(CC(=O)Nc1ccc(N2CCOCC2)cc1)CC(=O)Nc1cccc(C#N)c1	0	0	0	0	0	0	0
COC(=O)c1sc(-c2ccccc2)cc1NC(=O)C1CCN(S(=O)(=O)c2cccs2)CC1	-	0	-	-	-	-	-
C=C1C(=O)[C@]23C[C@H]1CCC2[C@@]1(C)C(C[C@@H]3O)[C@](C)(C(=O)OC)CC[C@@H]1O (stereo partly specified)	0	-	-	-	-	-	-
O=S(=O)(Nc1nc2ccccc2nc1N1CCc2ccccc2C1)c1ccc(Cl)cc1	0	0	0	0	0	0	-
O=C1C(Cl)=C(NCCN2CCCCC2)C(=O)c2ccccc21	-	0	0	48.1	0	0	26.3
